# Assay results as given in paper PMC11024108.
# Columns and labels:
# [1] = biological target: Cytochrome c oxidase assembly factor 7 (UniProt Q96BR5); test: cross-link between two proteins; affinity purification or IP with mass spectrometry; cross-linking mass spectrometry
# [2] = biological target: Bifunctional glutamate/proline--tRNA ligase (UniProt Q8CGC7); test: cross-link between two proteins; cross-linking mass spectrometry
# Annexin A11 = Annexin A11 (UniProt P50995); test: as above
# [3] = biological target: 14-3-3 protein zeta/delta (UniProt P63101); test: as above
# 14-3-3 protein zeta/delta (UniProt P63101), sequence (P63101 whole entry, stated change not applied): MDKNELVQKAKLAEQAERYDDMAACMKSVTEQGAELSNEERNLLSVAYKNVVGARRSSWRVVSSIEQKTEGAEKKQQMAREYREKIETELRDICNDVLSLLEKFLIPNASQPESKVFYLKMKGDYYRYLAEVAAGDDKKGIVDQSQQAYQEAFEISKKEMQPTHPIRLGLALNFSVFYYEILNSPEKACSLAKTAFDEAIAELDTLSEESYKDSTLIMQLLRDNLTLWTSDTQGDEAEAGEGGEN
# Actin, cytoplasmic 1 = Actin, cytoplasmic 1 (UniProt P60710); test: as above
# [4] = biological target: ATP synthase F(0) complex subunit e, mitochondrial (UniProt P56385); test: as above
# ATP synthase F(0) complex subunit e, mitochondrial, sequence (P56385 whole entry, one chain of several): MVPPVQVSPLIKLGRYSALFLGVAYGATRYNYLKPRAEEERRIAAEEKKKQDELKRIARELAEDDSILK
# Amphiphysin = Amphiphysin (UniProt Q7TQF7); test: as above
# [5] = biological target: AP-3 complex subunit beta-2 (UniProt Q9JME5); test: as above
# [6] = biological target: AP-3 complex subunit sigma-1 (UniProt Q9DCR2); test: as above
# [7] = biological target: AP-2 complex subunit beta (UniProt P63010); test: as above
# AP-2 complex subunit mu [8] = biological target: AP-2 complex subunit mu (UniProt Q96CW1); test: as above
# [9] = biological target: Epidermal growth factor receptor substrate 15-like 1 (UniProt Q9UBC2); test: as above
# [10] = biological target: Phosphatidylinositol-binding clathrin assembly protein (UniProt Q13492); test: as above
# ADP/ATP translocase 2 = ADP/ATP translocase 2 (UniProt P51881); test: as above
# ADP/ATP translocase 2, sequence (P51881 whole entry): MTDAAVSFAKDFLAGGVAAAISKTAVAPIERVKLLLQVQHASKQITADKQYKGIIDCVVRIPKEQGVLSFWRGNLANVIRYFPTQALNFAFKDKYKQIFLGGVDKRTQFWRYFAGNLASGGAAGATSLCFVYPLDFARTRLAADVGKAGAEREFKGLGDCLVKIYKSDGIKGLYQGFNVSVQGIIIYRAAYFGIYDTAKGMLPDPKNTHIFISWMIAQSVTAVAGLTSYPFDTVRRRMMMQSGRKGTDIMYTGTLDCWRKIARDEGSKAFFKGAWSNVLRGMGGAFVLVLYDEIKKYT
# AP-2 complex subunit mu [11] = biological target: AP-2 complex subunit mu (UniProt P84091); test: as above
# [12] = biological target: AP-2 complex subunit sigma (UniProt P62743); test: as above
# [13] = biological target: SH3-containing GRB2-like protein 3-interacting protein 1 (UniProt Q8VD37); test: as above
# [14] = biological target: Aconitate hydratase, mitochondrial (UniProt Q99798); test: as above
# [15] = biological target: Malate dehydrogenase, mitochondrial (UniProt P40926); test: as above
# [16] = biological target: Elongation factor Tu, mitochondrial (UniProt P49411); test: cross-linking mass spectrometry
# [17] = biological target: Large ribosomal subunit protein bL12m (UniProt P52815); test: cross-linking mass spectrometry
# [18] = biological target: Large ribosomal subunit protein mL45 (UniProt Q9BRJ2); test: cross-linking mass spectrometry
# [19] = biological target: Leucine-rich PPR motif-containing protein, mitochondrial (UniProt P42704); test: cross-linking mass spectrometry
# [20] = biological target: 3-hydroxyacyl-CoA dehydrogenase type-2 (UniProt Q99714); test: cross-link between two proteins; cross-linking mass spectrometry
# [21] = biological target: ATP synthase peripheral stalk subunit OSCP, mitochondrial (UniProt P48047); test: as above
# [22] = biological target: Acyl-coenzyme A thioesterase 9, mitochondrial (UniProt Q9Y305); test: as above
# [23] = biological target: Alpha-aminoadipic semialdehyde dehydrogenase (UniProt P49419); test: as above
# [24] = biological target: Aspartate--tRNA ligase, mitochondrial (UniProt Q6PI48); test: as above
# [25] = biological target: Delta(3,5)-Delta(2,4)-dienoyl-CoA isomerase, mitochondrial (UniProt Q13011); test: as above
# [26] = biological target: Elongation factor G, mitochondrial (UniProt Q96RP9); test: as above
# [27] = biological target: Heat shock protein 75 kDa, mitochondrial (UniProt Q12931); test: as above
# [28] = biological target: Hydroxyacyl-coenzyme A dehydrogenase, mitochondrial (UniProt Q16836); test: as above
# [29] = biological target: Isocitrate dehydrogenase [NAD] subunit alpha, mitochondrial (UniProt P50213); test: as above
# [30] = biological target: NADH dehydrogenase [ubiquinone] 1 alpha subcomplex subunit 5 (UniProt Q16718); test: as above
# [31] = biological target: Polyribonucleotide nucleotidyltransferase 1, mitochondrial (UniProt Q8TCS8); test: as above
# [32] = biological target: Presequence protease, mitochondrial (UniProt Q5JRX3); test: as above
# [33] = biological target: Solute carrier family 25 member 3 (UniProt Q00325); test: as above
# Solute carrier family 25 member 3, sequence (Q00325 whole entry): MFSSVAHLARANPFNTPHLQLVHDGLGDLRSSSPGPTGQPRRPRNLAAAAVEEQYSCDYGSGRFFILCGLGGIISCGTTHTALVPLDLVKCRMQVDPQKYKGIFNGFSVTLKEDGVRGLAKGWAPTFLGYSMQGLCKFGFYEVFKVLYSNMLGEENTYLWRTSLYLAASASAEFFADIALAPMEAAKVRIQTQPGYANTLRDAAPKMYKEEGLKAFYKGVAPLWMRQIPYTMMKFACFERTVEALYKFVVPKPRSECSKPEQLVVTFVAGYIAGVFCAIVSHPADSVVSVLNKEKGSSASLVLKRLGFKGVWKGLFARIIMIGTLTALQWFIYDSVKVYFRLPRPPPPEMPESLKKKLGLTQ
# [34] = biological target: Stomatin-like protein 2, mitochondrial (UniProt Q9UJZ1); test: as above
# [35] = biological target: Succinate-semialdehyde dehydrogenase, mitochondrial (UniProt P51649); test: as above
# [36] = biological target: Transcription factor A, mitochondrial (UniProt Q00059); test: as above
# [37] = biological target: Tyrosine--tRNA ligase, mitochondrial (UniProt Q9Y2Z4); test: as above
# Zeta-crystallin = Zeta-crystallin (UniProt Q08257); test: as above
# [38] = biological target: Adenylate kinase 2, mitochondrial (UniProt P54819); test: as above
# Cytochrome c = Cytochrome c (UniProt P99999); test: as above
# [39] = biological target: Glycerol-3-phosphate dehydrogenase, mitochondrial (UniProt P43304); test: as above
# [40] = biological target: AP-2 complex subunit beta (UniProt Q9DBG3); test: as above
# AP-2 complex subunit beta (UniProt Q9DBG3), sequence (Q9DBG3 whole entry, one chain of several): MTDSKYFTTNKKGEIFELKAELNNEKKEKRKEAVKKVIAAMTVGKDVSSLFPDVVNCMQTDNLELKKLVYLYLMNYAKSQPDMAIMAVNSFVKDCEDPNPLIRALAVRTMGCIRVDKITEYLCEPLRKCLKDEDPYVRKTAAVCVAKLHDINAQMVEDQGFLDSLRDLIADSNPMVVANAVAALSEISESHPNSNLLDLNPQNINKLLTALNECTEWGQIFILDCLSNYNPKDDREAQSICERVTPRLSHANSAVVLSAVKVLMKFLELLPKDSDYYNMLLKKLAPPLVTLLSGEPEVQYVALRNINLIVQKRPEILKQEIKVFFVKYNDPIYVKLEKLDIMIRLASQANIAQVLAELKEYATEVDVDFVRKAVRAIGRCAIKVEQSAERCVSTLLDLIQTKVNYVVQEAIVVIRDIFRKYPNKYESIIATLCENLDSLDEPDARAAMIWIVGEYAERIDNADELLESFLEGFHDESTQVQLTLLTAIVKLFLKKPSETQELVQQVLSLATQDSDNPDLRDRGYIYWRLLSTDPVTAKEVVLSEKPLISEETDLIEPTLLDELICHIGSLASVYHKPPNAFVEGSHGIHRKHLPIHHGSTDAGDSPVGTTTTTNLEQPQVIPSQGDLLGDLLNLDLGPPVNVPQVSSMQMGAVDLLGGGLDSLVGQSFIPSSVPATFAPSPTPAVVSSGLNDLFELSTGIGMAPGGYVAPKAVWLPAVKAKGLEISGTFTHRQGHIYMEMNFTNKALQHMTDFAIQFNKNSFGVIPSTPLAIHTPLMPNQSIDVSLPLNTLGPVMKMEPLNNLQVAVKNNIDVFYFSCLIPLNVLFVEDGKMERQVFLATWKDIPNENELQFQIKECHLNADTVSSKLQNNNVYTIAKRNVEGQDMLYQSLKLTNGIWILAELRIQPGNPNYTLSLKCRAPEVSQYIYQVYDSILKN
# Ataxin-2 = Ataxin-2 (UniProt Q99700); test: as above
# [41] = biological target: Brain acid soluble protein 1 (UniProt Q91XV3); test: as above
# P2X purinoceptor 7 = P2X purinoceptor 7 (UniProt Q9Z1M0); test: as above
# [42] = biological target: AP2-associated protein kinase 1 (UniProt Q3UHJ0); test: as above
# AP2-associated protein kinase 1, sequence (Q3UHJ0 whole entry): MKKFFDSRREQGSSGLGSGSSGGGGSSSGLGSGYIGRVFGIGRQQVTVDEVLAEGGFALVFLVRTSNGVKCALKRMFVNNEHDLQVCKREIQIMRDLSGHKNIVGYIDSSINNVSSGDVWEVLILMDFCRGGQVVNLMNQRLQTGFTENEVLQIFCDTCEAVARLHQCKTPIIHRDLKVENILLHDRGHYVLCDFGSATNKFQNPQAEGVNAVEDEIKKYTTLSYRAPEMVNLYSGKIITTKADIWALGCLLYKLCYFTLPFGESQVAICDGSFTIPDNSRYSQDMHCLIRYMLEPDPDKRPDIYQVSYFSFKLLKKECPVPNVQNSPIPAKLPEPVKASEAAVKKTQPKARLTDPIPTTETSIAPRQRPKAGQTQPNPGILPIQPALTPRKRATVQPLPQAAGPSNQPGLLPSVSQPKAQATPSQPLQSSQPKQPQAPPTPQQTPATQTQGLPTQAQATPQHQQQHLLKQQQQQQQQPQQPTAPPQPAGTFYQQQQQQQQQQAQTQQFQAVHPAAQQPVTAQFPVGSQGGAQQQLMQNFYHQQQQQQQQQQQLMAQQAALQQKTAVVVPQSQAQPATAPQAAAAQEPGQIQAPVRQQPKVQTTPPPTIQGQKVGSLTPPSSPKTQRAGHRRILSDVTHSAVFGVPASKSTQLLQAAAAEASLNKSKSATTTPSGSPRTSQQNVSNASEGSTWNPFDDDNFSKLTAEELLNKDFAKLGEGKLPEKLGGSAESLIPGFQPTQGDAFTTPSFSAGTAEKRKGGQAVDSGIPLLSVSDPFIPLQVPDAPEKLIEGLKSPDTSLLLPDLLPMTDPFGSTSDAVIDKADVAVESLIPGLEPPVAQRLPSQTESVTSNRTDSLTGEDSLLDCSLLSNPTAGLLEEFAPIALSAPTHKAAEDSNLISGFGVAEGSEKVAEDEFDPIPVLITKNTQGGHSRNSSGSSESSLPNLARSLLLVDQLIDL
# [43] = biological target: ATP synthase F(1) complex subunit alpha, mitochondrial (UniProt P25705); test: as above
# Alpha-internexin = Alpha-internexin (UniProt P46660); test: as above
# Alpha-internexin, sequence (P46660 whole entry): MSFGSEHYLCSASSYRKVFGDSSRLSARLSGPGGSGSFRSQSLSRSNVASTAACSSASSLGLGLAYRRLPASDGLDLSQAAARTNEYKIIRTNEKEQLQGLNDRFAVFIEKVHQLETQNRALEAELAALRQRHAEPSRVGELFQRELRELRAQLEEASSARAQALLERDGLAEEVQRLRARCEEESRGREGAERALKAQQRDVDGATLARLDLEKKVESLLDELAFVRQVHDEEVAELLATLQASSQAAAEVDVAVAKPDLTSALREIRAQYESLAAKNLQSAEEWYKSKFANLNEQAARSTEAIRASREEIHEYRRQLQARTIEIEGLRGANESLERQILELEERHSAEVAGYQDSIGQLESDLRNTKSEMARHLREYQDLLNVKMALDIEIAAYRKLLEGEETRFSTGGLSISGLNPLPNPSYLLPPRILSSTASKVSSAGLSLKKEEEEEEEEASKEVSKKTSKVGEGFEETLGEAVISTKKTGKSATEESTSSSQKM
# [44] = biological target: B-cell receptor-associated protein 31 (UniProt Q61335); test: as above
# [45] = biological target: ATPase inhibitor, mitochondrial (UniProt Q9UII2); test: as above
# [46] = biological target: Stress-70 protein, mitochondrial (UniProt P38646); test: as above
# [47] = biological target: ATP-dependent 6-phosphofructokinase, platelet type (UniProt Q9WUA3); test: as above
# [48] = biological target: 2-oxoglutarate dehydrogenase-like, mitochondrial (UniProt Q9ULD0); test: as above
# [49] = biological target: BOS complex subunit NOMO2 (UniProt Q5JPE7); test: as above
# [50] = biological target: 14-3-3 protein zeta/delta (UniProt P63104); test: as above
# [51] = biological target: 3-hydroxyisobutyryl-CoA hydrolase, mitochondrial (UniProt Q6NVY1); test: as above
# [52] = biological target: ADP-ribosylation factor-like protein 8B (UniProt Q9NVJ2); test: as above
# [53] = biological target: AP-3 complex subunit mu-1 (UniProt Q9Y2T2); test: as above
# [54] = biological target: Neurofilament heavy polypeptide (UniProt P19246); test: as above
# [55] = biological target: Neurofilament medium polypeptide (UniProt P08553); test: as above
# [56] = biological target: ATP synthase peripheral stalk subunit d, mitochondrial (UniProt Q9DCX2); test: as above
# [57] = biological target: ATP synthase F(0) complex subunit 8 (UniProt P03928); test: as above
# ATP synthase F(0) complex subunit 8, sequence (P03928 whole entry, one chain of several): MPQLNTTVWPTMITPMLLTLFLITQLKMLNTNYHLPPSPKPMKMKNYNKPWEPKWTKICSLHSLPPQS
# [58] = biological target: Trifunctional enzyme subunit alpha, mitochondrial (UniProt P40939); test: as above
# [59] = biological target: Trifunctional enzyme subunit beta, mitochondrial (UniProt P55084); test: as above
# Alpha-actinin-2 = Alpha-actinin-2 (UniProt Q9JI91); test: as above
# [60] = biological target: Actin-binding protein WASF1 (UniProt Q8R5H6); test: as above
# [61] = biological target: Charged multivesicular body protein 3 (UniProt Q9Y3E7); test: cross-linking mass spectrometry
# [62] = biological target: Charged multivesicular body protein 2b (UniProt Q9UQN3); test: cross-link between two proteins; cross-linking mass spectrometry
# [63] = biological target: COMM domain-containing protein 8 (UniProt Q9CZG3); test: as above
# Calnexin = Calnexin (UniProt P27824); test: as above
# [64] = biological target: Transmembrane emp24 domain-containing protein 10 (UniProt P49755); test: as above
# Calreticulin = Calreticulin (UniProt P27797); test: as above
# ATP synthase peripheral stalk subunit d, mitochondrial, O75947, sequence (O75947 whole entry): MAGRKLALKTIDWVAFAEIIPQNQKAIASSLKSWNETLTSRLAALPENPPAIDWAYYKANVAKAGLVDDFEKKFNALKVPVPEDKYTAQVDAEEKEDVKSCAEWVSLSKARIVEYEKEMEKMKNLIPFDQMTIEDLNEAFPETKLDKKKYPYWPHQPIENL
# Glyceraldehyde-3-phosphate dehydrogenase, P16858, sequence (P16858 whole entry): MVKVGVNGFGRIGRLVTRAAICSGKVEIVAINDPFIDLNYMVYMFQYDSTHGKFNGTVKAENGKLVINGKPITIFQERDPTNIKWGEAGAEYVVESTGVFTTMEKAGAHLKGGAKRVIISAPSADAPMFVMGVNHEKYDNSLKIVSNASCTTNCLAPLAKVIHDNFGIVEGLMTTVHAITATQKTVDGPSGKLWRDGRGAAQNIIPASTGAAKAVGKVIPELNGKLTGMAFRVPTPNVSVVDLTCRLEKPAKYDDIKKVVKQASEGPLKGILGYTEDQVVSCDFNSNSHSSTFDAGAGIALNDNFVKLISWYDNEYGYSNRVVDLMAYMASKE
# Trifunctional enzyme subunit alpha, mitochondrial, P40939, sequence (P40939 whole entry): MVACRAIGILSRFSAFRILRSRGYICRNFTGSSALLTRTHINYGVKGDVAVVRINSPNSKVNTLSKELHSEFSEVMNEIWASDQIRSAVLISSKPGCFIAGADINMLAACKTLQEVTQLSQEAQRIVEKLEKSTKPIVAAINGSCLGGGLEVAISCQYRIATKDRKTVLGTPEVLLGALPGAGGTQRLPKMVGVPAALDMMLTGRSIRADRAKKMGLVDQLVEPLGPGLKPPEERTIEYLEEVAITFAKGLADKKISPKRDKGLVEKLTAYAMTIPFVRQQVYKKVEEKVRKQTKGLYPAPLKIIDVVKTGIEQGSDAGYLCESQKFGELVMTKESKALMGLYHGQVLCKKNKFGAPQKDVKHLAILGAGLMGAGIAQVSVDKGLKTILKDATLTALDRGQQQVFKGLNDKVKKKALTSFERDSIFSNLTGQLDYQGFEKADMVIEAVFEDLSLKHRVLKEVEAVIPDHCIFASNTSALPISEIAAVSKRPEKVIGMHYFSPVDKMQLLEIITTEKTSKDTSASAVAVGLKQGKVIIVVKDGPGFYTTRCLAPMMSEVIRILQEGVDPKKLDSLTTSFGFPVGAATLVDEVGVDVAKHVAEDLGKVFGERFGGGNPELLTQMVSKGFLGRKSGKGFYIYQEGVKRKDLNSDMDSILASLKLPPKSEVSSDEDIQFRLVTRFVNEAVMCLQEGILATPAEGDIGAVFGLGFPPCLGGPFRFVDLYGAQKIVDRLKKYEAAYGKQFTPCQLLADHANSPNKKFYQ
# Peptidyl-prolyl cis-trans isomerase B, P23284, sequence (P23284 whole entry): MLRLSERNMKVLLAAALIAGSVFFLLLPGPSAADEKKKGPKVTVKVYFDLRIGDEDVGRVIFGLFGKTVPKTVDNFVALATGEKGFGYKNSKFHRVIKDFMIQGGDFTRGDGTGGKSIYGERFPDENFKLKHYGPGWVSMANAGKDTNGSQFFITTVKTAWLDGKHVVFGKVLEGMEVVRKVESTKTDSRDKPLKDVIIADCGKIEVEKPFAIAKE
substance,measurement,setting,value
"Cytochrome c oxidase assembly factor SCO2, O43819",listed as a hit,[1],yes
"Isoleucine--tRNA ligase, cytoplasmic, Q8BU30",listed as a hit,[2],yes
"Annexin A7, P20073",listed as a hit,Annexin A11,yes
"14-3-3 protein epsilon, P62259",listed as a hit,[3],yes
"Adenylyl cyclase-associated protein 1, P40124",listed as a hit,"Actin, cytoplasmic 1",yes
"Trifunctional enzyme subunit beta, mitochondrial, P55084",listed as a hit,[4],yes
"14-3-3 protein gamma, P61982",listed as a hit,[3],yes
"Myc box-dependent-interacting protein 1, O08539",listed as a hit,Amphiphysin,yes
"AP-3 complex subunit delta-1, O54774",listed as a hit,[5],yes
same,listed as a hit,[6],yes
"AP-2 complex subunit alpha-2, O94973",listed as a hit,[7],yes
same,listed as a hit,AP-2 complex subunit mu [8],yes
same,listed as a hit,[9],yes
same,listed as a hit,[10],yes
"ADP/ATP translocase 1, P48962",listed as a hit,ADP/ATP translocase 2,yes
"AP-1 complex subunit beta-1, O35643",listed as a hit,AP-2 complex subunit mu [11],yes
same,listed as a hit,[12],yes
same,listed as a hit,[13],yes
"Fumarate hydratase, mitochondrial, P07954",listed as a hit,[14],yes
same,listed as a hit,[15],yes
"Malate dehydrogenase, mitochondrial, P40926",listed as a hit,[16],yes
same,listed as a hit,[17],yes
same,listed as a hit,[18],yes
same,listed as a hit,[19],yes
same,listed as a hit,[20],yes
same,listed as a hit,[21],yes
same,listed as a hit,[22],yes
same,listed as a hit,[23],yes
same,listed as a hit,[24],yes
same,listed as a hit,[25],yes
same,listed as a hit,[26],yes
same,listed as a hit,[27],yes
same,listed as a hit,[28],yes
same,listed as a hit,[29],yes
same,listed as a hit,[30],yes
same,listed as a hit,[31],yes
same,listed as a hit,[32],yes
same,listed as a hit,[33],yes
same,listed as a hit,[34],yes
same,listed as a hit,[35],yes
same,listed as a hit,[36],yes
same,listed as a hit,[37],yes
same,listed as a hit,Zeta-crystallin,yes
"Prohibitin 1, P35232",listed as a hit,[38],yes
same,listed as a hit,Cytochrome c,yes
same,listed as a hit,[39],yes
"SH3-containing GRB2-like protein 3-interacting protein 1, Q8VD37",listed as a hit,[40],yes
"Ataxin-2-like protein, Q8WWM7",listed as a hit,Ataxin-2,yes
"Glyceraldehyde-3-phosphate dehydrogenase, P16858",listed as a hit,[41],yes
same,listed as a hit,P2X purinoceptor 7,yes
"AP-2 complex subunit alpha-1, P17426",listed as a hit,[40],yes
same,listed as a hit,[42],yes
"WD repeat-containing protein 1, O88342",listed as a hit,"Actin, cytoplasmic 1",yes
"ATP synthase peripheral stalk subunit b, mitochondrial, P24539",listed as a hit,[43],yes
"Neurofilament medium polypeptide, P08553",listed as a hit,Alpha-internexin,yes
"B-cell receptor-associated protein 29, Q61334",listed as a hit,[44],yes
"ATP synthase F(1) complex subunit gamma, mitochondrial, P36542",listed as a hit,[45],yes
same,listed as a hit,[46],yes
"ATP-dependent 6-phosphofructokinase, muscle type, P47857",listed as a hit,[47],yes
"2-oxoglutarate dehydrogenase complex component E1, Q02218",listed as a hit,[48],yes
"BOS complex subunit NOMO3, P69849",listed as a hit,[49],yes
"Trifunctional enzyme subunit alpha, mitochondrial, P40939",listed as a hit,[4],yes
same,listed as a hit,[33],yes
"14-3-3 protein gamma, P61981",listed as a hit,[50],yes
"Adaptin ear-binding coat-associated protein 1, Q9CR95",listed as a hit,[40],yes
"AP-2 complex subunit mu, P84091",listed as a hit,[40],yes
same,listed as a hit,[42],yes
"Mitochondrial-processing peptidase subunit alpha, Q10713",listed as a hit,[51],yes
"Neurofilament heavy polypeptide, P19246",listed as a hit,Alpha-internexin,yes
"AP-2 complex subunit mu, Q96CW1",listed as a hit,[52],yes
"AP-3 complex subunit beta-1, O00203",listed as a hit,[53],yes
"Neurofilament light polypeptide, P08551",listed as a hit,Alpha-internexin,yes
same,listed as a hit,[54],yes
same,listed as a hit,[55],yes
"ATP synthase peripheral stalk subunit F6, mitochondrial, P97450",listed as a hit,[56],yes
"ATP synthase peripheral stalk subunit d, mitochondrial, O75947",listed as a hit,[57],yes
same,listed as a hit,[58],yes
same,listed as a hit,[59],yes
"Synaptopodin, Q8CC35",listed as a hit,Alpha-actinin-2,yes
"Cytoplasmic FMR1-interacting protein 2, Q5SQX6",listed as a hit,[60],yes
"Charged multivesicular body protein 1a, Q9HD42",listed as a hit,[61],yes
same,listed as a hit,[62],yes
"COMM domain-containing protein 1, Q8K4M5",listed as a hit,[63],yes
"Peptidyl-prolyl cis-trans isomerase B, P23284",listed as a hit,Calnexin,yes
same,listed as a hit,[64],yes
"Endoplasmic reticulum chaperone BiP, P11021",listed as a hit,Calreticulin,yes
